# High-throughput results as filed in PubChem.
# Hits are enriched below; roughly 4.7% of the tested compounds scored in any of these assays.
# SUMO HTRF inh = SUMOylation inhibition; P63279; HTRF SUMOylation assay, SAE1/SAE2 + UBC9, in vitro; inhibition, % at 35 µM; actives 0.36% (n = 290,000); in the data active means inhibition above about 50%, passing the limit was not always enough; inconclusive means no clear call, values can overlap the other calls
# Target sequence (P63279 whole entry, looked up): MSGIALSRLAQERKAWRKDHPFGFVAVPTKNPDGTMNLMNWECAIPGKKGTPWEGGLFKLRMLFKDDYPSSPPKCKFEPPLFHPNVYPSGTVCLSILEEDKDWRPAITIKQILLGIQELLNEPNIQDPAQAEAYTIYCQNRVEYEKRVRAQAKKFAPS
# ALR inh = blocks human ALR sulfhydryl oxidase activity; actives 3.8% (n = 290,000); purified ALR, DTT oxidation, H2O2 HRP-luminol luminescence; inhibition, % (concentration not given with the values); AID 485317;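 active means mean replicate inhibition above about 79%, with every replicate also reaching it, limit read from the data; inconclusive means only one of the two criteria met; inactive means mean below limit and not every replicate reaching it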
# Target sequence (P55789 whole entry, looked up): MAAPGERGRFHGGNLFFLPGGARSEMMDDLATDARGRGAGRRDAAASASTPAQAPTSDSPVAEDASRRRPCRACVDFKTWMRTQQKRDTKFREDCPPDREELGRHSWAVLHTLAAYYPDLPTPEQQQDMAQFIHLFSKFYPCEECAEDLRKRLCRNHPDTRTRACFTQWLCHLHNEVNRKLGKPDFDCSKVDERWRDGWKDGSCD
# eIF4H inh = inhibitors of RNA binding by human eIF4H; actives 0.94% (n = 290,000); inhibition, % at 35 µM; eIF4H fluorescence polarization binding assay;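 further: calls also rest on retests at 20 µM and on dose response follow-up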
# MLLE-PAM2 inh = inhibitors of microRNA-mediated deadenylation, human PABP1 MLLE binding; P11940; GST-MLLE / FITC-PAM2 fluorescence polarization; inhibition, % at 20 µM; actives 0.36% (n = 360,000); AID 588489; in the data active means inhibition above about 35%, passing the limit was not always enough;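 further: plate controls were DMSO wells with GST-MLLE for no effect and wells lacking GST-MLLE protein for full effect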
# Efflux pump inh = antifungal efflux pump inhibition, Nile Red retention | AID 485275 | actives 0.44% (n = 330,000) | S. cerevisiae Candida pump triplex | inhibition, % at 10 µM;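 active means plate passing quality check with inhibition over a set limit, or well fluorescence over plate mean plus 4 SD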;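 further: Nile Red retained in pooled yeast measured as flow cytometry median fluorescence; 0% = buffer negative control and 100% = Enniatin B positive control; higher means more Nile Red kept so more efflux inhibition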
# PABP polyA inh = PABP-poly(A) binding inhibition; PABP-poly(A) RNA binding, fluorescence polarization; inhibition, % at 35 µM; actives 1% (n = 290,000);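 further: calls also rest on retests at 20 µM and on dose response follow-up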
# * hit, by the source's call; ? = inconclusive; · = no result given; + = active, no number; ! = repeats disagree. Unless noted, how the calls were made is not given here.
SMILES,SUMO HTRF inh,ALR inh,eIF4H inh,MLLE-PAM2 inh,Efflux pump inh,PABP polyA inh
COc1cc(C(=O)OC2C[C@H]3CC[C@@H](C2)N3C)ccc1O (some centres undefined),11.1,68.0,-1.1,-0.4,0.0,2.5
Cc1ccc(N2C(=O)NC(=O)/C(=C\C=C\c3ccco3)C2=O)cc1,45.5,54.6,?,-74.9,0.0,?
COc1ccc(C(=O)C2CCCN(Cc3cccc(C)n3)C2)c(OC)c1 (centres undefined),24.7,·,91.5*,-5.8,0.0,59.4*
O=C(CCNC(=O)N1C[C@H]2C[C@@H](C1)c1cccc(=O)n1C2)Nc1ccc(F)cc1,-0.8,-5.4,9.9,6.9,0.0,0.9
c1cncc(C2CCCCN2)c1 (centres undefined),10.4,·,-5.0,3.2,0.4,11.6
O=[N+]([O-])[N-][n+]1cnn(Cc2ccc(Cl)cc2)c1,13.7,15.3,-3.0,-11.6,0.2,-4.2
CCOC(=O)[C@]1(C#N)[C@@H]2C=CC(C(C)=O)=CN2[C@@H](C(N)=O)[C@@H]1c1ccsc1,29.4,·,56.7*,11.1,0.1,65.9*
CN1C2c3ccccc3C3C4c5ccccc5C(C31)C(C2[N+](=O)[O-])N4C (centres undefined),15.3,6.2,5.0,5.9,-0.1,2.7
Cc1ccc(-n2c(C)cc(/C=C3/C(=O)NC(=O)N(Cc4ccco4)C3=O)c2C)cc1,5.2,17.6,?,-11.6,-0.1,-14.7
c1cncc(C2Nc3cccc4cccc(c34)N2)c1,63.3*!,-7.8,92.4*,17.9,0.0,59.6*
NC(N)=N/N=C/c1ccc(N(c2ccccc2)c2ccccc2)cc1,7.6,93.7*,-13.4,-6.8,0.0,-18.6
COc1ccc(/C=N\N=C(N)N)cc1,-9.0,11.1,-10.9,-17.2,0.0,-12.0
Cc1ccc(CNCCc2ccccc2F)cc1,11.0,-4.3,6.7,1.5,4.0,-1.9
CC(=O)OC1CCC2(C)C(=CC(=O)C3C2CCC2(C)C(OC(C)=O)CCC32)C1 (centres undefined),·,·,·,7.2,·,·
Cc1ccc2c(c1)=C/C(=C\c1c(O)[nH]c(=S)[nH]c1=O)C(=O)N=2,2.2,97.0*,-5.6,·,-0.4,-5.9
Cc1cc(OC(C)C(=O)NCc2ccncc2)c2c3c(c(=O)oc2c1)CCCC3 (centres undefined),·,-6.3,·,-1.6,0.7,·
O=C(Nc1ccc(F)c([N+](=O)[O-])c1)N1C[C@H]2C[C@@H](C1)c1cccc(=O)n1C2,10.5,0.0,-12.7,7.0,-0.2,17.6
CCCC/C(=N\O)c1c[nH]c2ccccc12,7.7,89.2*,1.6,2.8,0.1,-10.1
O=c1[nH]c(=O)n(Cc2ccco2)c(O)c1/C=N/N1CCCCCC1,20.9,-2.0,3.0,-18.8,0.0,2.0
COC(=O)c1c2[n+](cc3cc(OC)c(OC)cc13)CCc1cc(OC)c(OC)cc1-2,·,-10.9,·,7.7,-0.2,·
Cc1ccc(N2C(=O)NC(=O)/C(=C\C=C\c3ccco3)C2=O)cc1C,29.9,96.4*,?,-89.5,0.1,3.3
O=C(O)CC1OCC=C2CN3CCC45c6ccccc6NC4C1C2CC35 (centres undefined),-7.0,-40.5,6.7,-4.2,0.0,10.5
COC(=O)C1=C(c2cccc(C#N)c2)C[C@@H]2CC[C@H]1N2C(=O)NCCCOC(C)C,·,0.4,·,-3.2,0.1,·
CCCC[N+]12CCC(CC1)C(C(O)(c1ccccc1)c1ccccc1)C2 (centres undefined),15.8,·,+,-106.6,-0.2,64.7
Cc1ccccc1-n1c(C)cc(/C=C2/C(=O)NC(=O)N(Cc3ccco3)C2=O)c1C,19.9,-0.2,?,-17.6,0.2,58.9*
SMILES,SUMO HTRF inh,ALR inh,eIF4H inh,MLLE-PAM2 inh,Efflux pump inh,PABP polyA inh
Cc1cc(/C=C2\C(=O)NC(=O)N(Cc3ccco3)C2=O)c(C)n1-c1ccc(O)cc1,61.6*,4.9,81.0,-16.9,0.2,31.1
O/N=C/c1c[nH]c2ccccc12,-1.7,·,-10.8,1.7,-0.1,-2.4
O=C(O)CC1OCC=C2CN3CCC45C6=CC(=O)C(=O)C([N+](=O)[O-])=C6NC4C1C2CC35 (centres undefined),100.5*,60.7,11.0,9.3,0.5,4.3
COc1cc(C(=O)OC2C[C@H]3CC[C@@H](C2)N3)ccc1O (some centres undefined),38.4,83.7*,18.0,-4.2,-0.2,12.6
Cc1ccc2cc(C=C(C#N)C#N)c(Cl)nc2c1,11.0,69.3,?,53.0*,-0.3,-0.9
O=S(=O)(NC1CCCCC1)OCC(Cl)(Cl)Cl,-6.8,-3.7,3.7,-3.8,-0.2,5.7
Cc1cc(OCC(=O)N2CCC(C(=O)O)(c3ccccc3)CC2)c2c(C)c(C)c(=O)oc2c1,17.1,7.1,-7.7,-3.6,0.0,-2.1
Cc1cc(N2CCCC2)ccc1C=C(C#N)C#N,23.7,-4.2,?,57.1,-0.1,-4.7
O=C1C(=O)c2ccccc2-c2ccccc21,100.2*,31.5,4.2,3.2,0.1,15.6
Brc1ccc(-[n+]2c(-c3ccccc3)cc(-c3ccccc3)cc2-c2ccccc2)cc1,·,-14.3,·,-3.6,-0.1,·
O=c1[nH]c(=S)n(Cc2ccco2)c(O)c1C=NCc1cccs1,19.9,9.0,52.7*,20.7,0.0,33.7*
NC(=O)c1ccc(N=Cc2c(O)n(Cc3ccco3)c(=O)[nH]c2=O)cc1,21.4,·,55.1,-4.3,0.5,9.7*
CS(=O)(=O)c1ccc(C2=C(CNC(=O)c3nccs3)[C@H]3CC[C@@H](C2)N3Cc2ccccc2)cc1,·,·,·,-9.3,·,·
N#Cc1c(/N=C/c2c(O)n(Cc3ccco3)c(=O)[nH]c2=O)sc2c1CCCC2,19.6,82.2*,?,-31.6,0.1,?
CCOC(=O)c1ccccc1NC(=O)c1c(O)[nH]c(=S)[nH]c1=O,·,91.6*,·,-37.4,·,·
CCOC(=O)C1(c2ccccc2)CCN(CCC(C#N)(c2ccccc2)c2ccccc2)CC1,·,-4.1,·,0.6,0.0,·
Fc1ccccc1CN1Cc2ccccc2-n2nncc2C1,·,·,·,3.6,·,·
Nc1cncc(C(=O)O)c1,27.8,-9.3,53.0*!,12.3,0.0,21.1
O=C1NC(=O)N(c2ccccc2)C(=O)/C1=C/C=C/c1ccco1,24.4,97.2*,?,-76.8,0.1,?
O=C1CCCN1C(=O)c1cncc(Br)c1,-16.9,·,-2.5,-11.0,-0.1,-11.3
Cc1cc(/C=C2\C(=O)NC(=O)N(Cc3ccccc3)C2=O)c(C)n1-c1ccc(Cl)c(C(=O)O)c1,59.1*,70.0,?,-30.0,-0.3,-4.1
O=C1NC(=O)N(Cc2ccco2)C(=O)/C1=C/C=C/c1ccco1,72.9*,32.2,?,-86.2,0.1,?
CCN(CC)c1ccc(N=Cc2c(O)n(Cc3ccco3)c(=O)[nH]c2=O)cc1,26.0,5.1,?,-51.3,0.1,?
O=c1cccc2n1CC1CNC[C@H]2C1,·,-7.2,·,-18.3,-0.2,·
CCN(CC)c1ccc(CNCCc2ccccc2F)cc1,-10.1,98.7*,-3.2,11.5,0.0,-1.3
